Counter-ions that a name gives are not always drawn. Out of some 1,300 compounds screened, about 40 (3%) showed activity. Many of the other results were omitted from the sample, so actives are more common in it than they were.
Test system: Plasmodium falciparum NF54/iGP1_RE9H ulg8 stage V gametocytes
Test: gametocyte viability (luciferase signal relative to DMSO control) (% of DMSO control); higher = less gametocytocidal activity, active = 50 or less
Conditions: exposure time: 72 h
In short: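 Compounds from 10 mM DMSO stocks were spotted at nanolitre scale into 96-well plates, and day-12 stage V NF54/iGP1_RE9Hulg8 gametocytes (~2.5% gametocytemia, 3% hematocrit; medium with 0.5% Albumax II) were added to reach 10 µM or 1 µM, one well per concentration. The plates were kept at 37 °C for 72 h. Luminescence was then read on an IVIS Lumina II after mixing 90 µl of culture with 10 µl D-luciferin (30 mg/ml). Viability values are relative to the plate's mean DMSO vehicle signal.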

SMILES	gametocyte viability (concentration: 1 µM)	gametocyte viability (concentration: 10 µM)
CCC1(c2cccc(O)c2)CCCCN(C)C1 (stereo unspecified) [Meptazinol hydrochloride]	83 (inactive)	81.4 (inactive)
CN1C[C@H](C(=O)N[C@]2(C)O[C@@]3(O)[C@@H]4CCCN4C(=O)[C@H](Cc4ccccc4)N3C2=O)C[C@@H]2c3cccc4[nH]cc(c34)C[C@H]21 [Dihydroergotamine tartrate]	66.8 (inactive)	42.4 (active)
C(#CCN1CCCC1)CN1CCCC1 [Tremorine dihydrochloride]	91.5 (inactive)	94.7 (inactive)
CNC(=O)Oc1ccc2c(c1)[C@]1(C)CCN(C)[C@@H]1N2C [Eserine sulfate, physostigmine sulfate]	83.4 (inactive)	79 (inactive)
CCCCCC[C@H]1C(=O)O[C@H](C)[C@H](NC(=O)c2cccc(NC=O)c2O)C(=O)O[C@@H](C)[C@@H]1OC(=O)CC(C)C [Antimycin A]	86.4 (inactive)	94.3 (inactive)
Fc1ccc(C(OCCN2CCN(CCCc3ccccc3)CC2)c2ccc(F)cc2)cc1	81.5 (inactive)	86 (inactive)
CN1[C@@H]2CC[C@H]1C[C@@H](OC1c3ccccc3CCc3ccccc31)C2 [Deptropine citrate]	99.2 (inactive)	86.5 (inactive)
COc1ccc(CCN2CCC(Nc3nc4ccccc4n3Cc3ccc(F)cc3)CC2)cc1 [Astemizole]	92.7 (inactive)	36.4 (active)
CCCN1C[C@H](CSC)C[C@@H]2c3cccc4[nH]cc(c34)C[C@H]21 [Pergolide mesylate]	78.2 (inactive)	82.3 (inactive)
C[N+]1([O-])[C@@H]2C[C@@H](OC(=O)[C@H](CO)c3ccccc3)C[C@H]1[C@@H]1O[C@@H]12 (stereo partly specified) [Scopolamin-N-oxide hydrobromide]	91.5 (inactive)	94.5 (inactive)
CC(C)C[C@H]1C(=O)N2CCC[C@H]2[C@]2(O)O[C@](NC(=O)[C@@H]3C=C4c5cccc6[nH]c(Br)c(c56)C[C@H]4N(C)C3)(C(C)C)C(=O)N12 [Bromocryptine mesylate]	84.2 (inactive)	66.9 (inactive)
CN1CCC2(C)c3cc(O)ccc3N(C)C12 (single isomer, unassigned; (-)) [(-)-Eseroline fumarate salt]	74.2 (inactive)	44.8 (active)
CC[C@@H](C(N)=O)N1CCCC1=O [Levetiracetam]	83.8 (inactive)	85.3 (inactive)
